Assay outcomes as filed in PubChem BioAssay.
The list is not random: actives were taken first. Their share in the collection is about 2.2%.
GC-A act – GC-A (human) enzyme activation | P16066 | HEK293 GC-A cells, cGMP TR-FRET, EC30 ANP; 0% at EC30 ANP, 100% saturating ANP | activation, % at 10 µM | 370,000 tested, 0.14% active | AID 1671463; in the data active = activation above about 40%
PLC-gamma1 inh – inhibitors of human phospholipase C gamma1 | purified PLC-gamma1, fluorogenic substrate, fluorescence | inhibition, % at 12.2 µM | 370,000 tested, 0.84% active | AID 720700
Target sequence (P19174 whole entry, looked up): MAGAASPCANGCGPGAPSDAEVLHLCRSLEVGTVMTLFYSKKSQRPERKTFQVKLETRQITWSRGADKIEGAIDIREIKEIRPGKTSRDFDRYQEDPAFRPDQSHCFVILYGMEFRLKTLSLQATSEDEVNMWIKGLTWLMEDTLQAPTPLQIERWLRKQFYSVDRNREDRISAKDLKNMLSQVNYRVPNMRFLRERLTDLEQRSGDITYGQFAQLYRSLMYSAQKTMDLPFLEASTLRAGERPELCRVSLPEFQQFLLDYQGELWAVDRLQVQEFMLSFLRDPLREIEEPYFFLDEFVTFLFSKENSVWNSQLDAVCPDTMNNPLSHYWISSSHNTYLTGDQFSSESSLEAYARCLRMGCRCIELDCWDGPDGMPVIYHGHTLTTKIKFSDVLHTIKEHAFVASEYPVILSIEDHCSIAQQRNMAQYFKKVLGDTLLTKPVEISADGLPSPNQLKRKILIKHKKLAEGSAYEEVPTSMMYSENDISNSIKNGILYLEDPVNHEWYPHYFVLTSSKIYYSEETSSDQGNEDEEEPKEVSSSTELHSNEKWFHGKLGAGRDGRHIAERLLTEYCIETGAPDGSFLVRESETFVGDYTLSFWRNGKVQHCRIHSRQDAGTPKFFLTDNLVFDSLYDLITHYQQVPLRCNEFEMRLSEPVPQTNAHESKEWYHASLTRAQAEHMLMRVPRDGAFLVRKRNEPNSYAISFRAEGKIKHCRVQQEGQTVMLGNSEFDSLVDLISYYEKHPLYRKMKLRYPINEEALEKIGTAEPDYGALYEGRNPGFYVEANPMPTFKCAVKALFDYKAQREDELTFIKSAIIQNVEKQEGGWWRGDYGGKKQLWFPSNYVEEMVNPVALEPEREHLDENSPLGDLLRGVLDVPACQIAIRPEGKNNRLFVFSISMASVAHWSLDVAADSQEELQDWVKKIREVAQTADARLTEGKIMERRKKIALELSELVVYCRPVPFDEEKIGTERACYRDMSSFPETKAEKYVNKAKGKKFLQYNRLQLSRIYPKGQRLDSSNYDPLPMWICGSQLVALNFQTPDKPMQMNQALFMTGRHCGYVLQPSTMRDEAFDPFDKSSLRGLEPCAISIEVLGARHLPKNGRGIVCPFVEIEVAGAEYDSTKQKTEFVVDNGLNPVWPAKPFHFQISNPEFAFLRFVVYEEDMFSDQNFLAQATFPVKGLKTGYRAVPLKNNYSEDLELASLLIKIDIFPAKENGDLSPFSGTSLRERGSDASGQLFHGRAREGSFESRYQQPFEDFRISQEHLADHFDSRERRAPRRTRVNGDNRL
PfM18AAP inh – blocks P. falciparum M18 aspartyl aminopeptidase. recombinant PfM18AAP, H-Glu-NHMec fluorogenic cleavage. inhibition, % at 7.35 µM. 290,000 tested, 1.2% active. AID 1822;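 active = inhibition above the campaign mean inhibition over all tested compounds plus 3 SD, cut at about 28% in these data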;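 also: 0% = plate median of test compound wells and 100% = 2 mM ZnCl2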
GC-B act – GC-B (human) receptor activation; activation, % at 10 µM; HEK293-GC-B cells, CNP EC30, cGMP TR-FRET; 0% at EC30 CNP, 100% saturating CNP; 370,000 tested, 0.11% active; AID 1920062; P20594;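 active = activation at 10 µM reaching about 35% in either raw or pattern-adjusted values, limit read from the data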
PLCb3 inh – inhibitors of human phospholipase C beta3. Q01970. Purified PLC-beta3, fluorogenic substrate, fluorescence. inhibition, % at 12.2 µM. 370,000 tested, 0.18% active. AID 720704; in the data active = inhibition above about 11%;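 also: 0% = median of compound wells on plate and 100% = full blocker control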
Rce1 inh – blocks yeast Ras-converting enzyme | Q03530 | yeast membranes, quenched prenylated peptide cleavage fluorescence | calls only | 290,000 tested, 0.27% active | AID 2563;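 active = fall in fluorescence gain of 50% or more versus controls, with final raw signal at or below 3038400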;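 also: plate controls were neutral control wells for no effect and wells lacking membranes for full effect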
PLCg1 ctr – counter-screen for PLC-beta3 inhibitors: inhibitors of human PLC-gamma1 | shares compounds with PLC-gamma1 inh | purified PLC-gamma1, fluorogenic substrate, fluorescence | inhibition, % at 12.3 µM | 3,300 tested, 3.1% active | AID 743258
PLCbeta3 conf – human PLC-beta3 inhibition, confirmation | inhibition, % at 12.3 µM | purified PLC-beta3, fluorogenic substrate fluorescence | shares compounds with PLC-gamma1 inh | 3,300 tested, 1% active; in the data active = inhibition above about 11%
The depositor's hits bear a star; i = inactive; x = not tested or not shown; ! = not active in a repeat. Rule as the data show it, unless noted: active = inhibition above about 9.5%; inactive = the rest.

SMILES	GC-A act	PLC-gamma1 inh	PfM18AAP inh	GC-B act	PLCb3 inh	Rce1 inh	PLCg1 ctr	PLCbeta3 conf
O=C(Cc1cccs1)Nc1ccc(F)c(S(=O)(=O)N2CCOCC2)c1	2.4	9.9*	x	-3.1	1.5	x	-5.3	-1.4
COc1ccc(C(=O)NCC(=O)OCCCOC(=O)CNC(=O)c2ccc(OC)c(OC)c2)cc1OC	-1.4	12.4*	1.5	-5.7	5.2	i	-6.0	-19.4
O=C(c1cccc(S(=O)(=O)N2CCN(c3ccc(F)cc3)CC2)c1)N1CCCC(C(F)(F)F)C1 (stereo not drawn)	-2.2	10.3*	x	-1.2	-3.9	i	13.7*	5.2
O=C(Nn1c(C2CCC2)nc2ccccc2c1=O)c1cccs1	-2.0	9.0	1.8	-1.2	14.6*	i	-6.3	-4.1
CCOc1ccc(C(=O)Nn2cnnc2)cc1	-1.6	1.1	21.7	-1.5	1.2	i	x	x
CC(Oc1ccccc1)C(=O)Nc1cccc(NC(=O)c2ccco2)c1 (stereo not drawn)	1.5	11.0*	8.4	10.9	5.8	i	-4.7	-0.9
CCN1CCCCC(NC(=O)c2ccc(F)c(F)c2)C1=O (stereo not drawn)	-1.2	1.6	x	10.0	1.4	x	x	x
Cc1ccc(OCC(=O)Nc2sc3c(c2C#N)CC(C)(C)NC3(C)C)cc1	1.5	10.0*	1.6	1.5	-51.1	i	-3.3	1.7
N#Cc1ccc(/C=C2\CC3(OC(=O)C4CCCC4)CCCN2C3)cc1 (stereo not drawn)	-2.0	-0.3	x	4.4	-3.7	x	x	x
O=C1c2ccccc2C(=O)N1Cc1nc2ccccc2c(=O)n1CCCn1ccnc1	0.8	11.6*	4.1	-2.0	7.2	i	-9.8	-1.2
C=CCN1C(=O)/C(=C/N(C)C)S/C1=N\S(=O)(=O)c1cccs1	2.6	7.7	x	3.4	12.3*	x	-0.3	3.0
COc1ccc2c(c1)[C@@H](NC(=O)c1ccncc1)[C@@H]1Cc3ccccc3[C@H]21	-0.7	2.0	x	-3.4	4.1	x	x	x
CC[C@@H](OP(=O)(O)[C@@H](C)N)C(=O)O	5.6	-1.1	x	-1.9	1.9	x	x	x
O=C(NCC1CCCO1)c1ccccc1 (stereo not drawn)	-1.2	0.8	-8.7	-2.0	3.9	i	x	x
Oc1ccc2ccccc2c1C=NN1CCN(Cc2ccc(Cl)cc2)CC1	4.8	-3.6	x	-9.1	-5.1	x	x	x
COc1ccccc1N1C(=O)C(Cl)=C(Nc2ccccc2O)C1=O	5.6	-8.0	15.4	0.3	-9.2	i	x	x
COc1ccc2c(c1)CCCC21NC(=O)N(CC(=O)N2CC(C)OC(C)C2)C1=O (stereo not drawn)	3.7	12.5*	x	1.0	0.5	x	-1.2	-2.2
CCOc1ccccc1OCC(=O)NC1CCCCC1	-0.1	11.2*	-3.8	4.6	4.3	i	-3.1	-0.1
COc1ccc(C2=CCN(C)C(=O)N2c2ccc([N+](=O)[O-])cc2)cc1	-1.4	-0.8	x	-1.4	-0.7	x	x	x
O=C(NCc1ccccc1)OCCN1C(=O)CCC12CCC(c1ccccc1)CC2 (stereo not drawn)	-15.2	-1.0	x	-24.4	4.3	x	x	x
O=C(NCc1n[nH]c(=S)n1-c1cccc(C(F)(F)F)c1)c1ccc(S(=O)(=O)N2CCCCC2)cc1	1.5	11.5*	6.8	4.5	2.5	x	1.3	-4.3
O=C(O)c1ccc2c(c1)C(=O)N(c1ccccc1-c1ccccc1)C2=O	7.7	1.3	-0.5	6.3	-7.0	i	x	x
COC(=O)[C@]1(Cc2ccccc2)NC=C(C(=O)c2ccc(F)cc2)[C@@H]1c1ccccc1	2.4	0.1	x	2.2	-1.9	x	x	x
O=C(CNC(=O)c1ccc(Br)o1)NC12CC3CC(CC(C3)C1)C2	0.3	9.9*	1.9	4.9	3.6	x	0.9	3.6
